Results filed as inconclusive are left out. Entries that show only a call come without a potency. Calls of active or inactive are those of the source. Calls follow the shape of the dose curve; as a rule, active = well fitted curve in the direction sought with a large enough effect; inconclusive = small, poorly fitted or top-dose-only effect, or another doubt; inactive = no such curve, though single readings can be large; an effect the other way counts as inactive or inconclusive.
Test system: not listed separately
Assay: qHTS to identify inhibitors of the type 1 interferon - major histocompatibility complex class I in skeletal muscle: primary screen against the NCATS Pharmaceutical Collection (AID 1347407);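 also: luminescence of HiBiT knocked into endogenous HLA-B as interferon-induced MHC class I level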
Conditions: human skeletal muscle cells, IFN-b-induced MHC-I HiBiT luminescence, 24 h; series mostly up to 45.9 µM
In short: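 Cells were seeded with 4 ng/ml IFN-beta, incubated 1 h, then dosed with compounds over eight 1:5 steps up to 46 uM final. After 24 h at 37 C, HiBiT lytic reagent was added and luminescence read after 10 min lysis in the dark.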

SMILES | Potency
CC(C)C(=O)Nc1cccc(C(F)(F)F)c1 | inactive
CN=C(N)NC(=O)Nc1c(C)cccc1C | inactive
O=C1NC(c2ccccc2)(c2ccccc2)C(=O)N1COP(=O)(O)O | inactive
CC1(C)S[C@@H]2[C@H](NC(=O)C(c3ccccc3)S(=O)(=O)O)C(=O)N2[C@H]1C(=O)O (stereo partly drawn) | inactive
CCC1(c2cnc[nH]2)Cc2ccccc2C1 | inactive
CCN(CC)CC(=O)Oc1ccc(NC(C)=O)cc1 | inactive
O=C(C1CCCCC1)N1CC(=O)N2CCCc3ccccc3C2C1 (stereo not drawn) | inactive
CC(=O)O[C@@H]1CC2C3CCc4cc(OC(=O)c5ccccc5)ccc4C3CCC2(C)[C@H]1OC(C)=O (stereo partly drawn) | inactive
Cc1ccccc1C(=O)N1CC/C(=N\OS(=O)(=O)O)c2ccc(Cl)cc21 | inactive
CCOc1ccccc1OCC1CNCCO1 (stereo not drawn) | inactive
CO/N=C(/C(=O)N[C@@H]1C(=O)N2C(C(=O)OCOC(=O)C(C)(C)C)=C(C)CS[C@H]12)c1csc(N)n1 | inactive
CCOc1c(N2CCOCC2)cnn(C)c1=O | inactive
C=C(C)C(=O)OCC(O)CO (stereo not drawn) | inactive
C[C@H]1C[C@H](O)c2ccsc2S1(=O)=O | inactive

Molecular target: Protein phosphatase 1D (Homo sapiens) (UniProt O15297)
Assay: RapidFire Mass Spectrometry qHTS Assay for Modulators of WT P53-Induced Phosphatase 1 (WIP1) (AID 1347424);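 also: amount of dephosphorylated VEPPL-S-QETFS peptide product formed by WIP1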
Conditions: WIP1 dephosphorylation of phosphopeptide, RapidFire MS; series mostly up to 63 µM
In short: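 RapidFire mass spectrometry measured dephosphorylated peptide after 5 min room-temperature reaction of 2 uM VEPPL-pS-QETFS with 10 nM WIP1 (50 mM Tris-HCl pH 7.5, 30 mM MgCl2, 0.1 mM EGTA, BSA), following 1 hr compound preincubation; 1 uM isotope-labelled product standard.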

Sequence of Protein phosphatase 1D (Homo sapiens) (O15297 whole entry, looked up): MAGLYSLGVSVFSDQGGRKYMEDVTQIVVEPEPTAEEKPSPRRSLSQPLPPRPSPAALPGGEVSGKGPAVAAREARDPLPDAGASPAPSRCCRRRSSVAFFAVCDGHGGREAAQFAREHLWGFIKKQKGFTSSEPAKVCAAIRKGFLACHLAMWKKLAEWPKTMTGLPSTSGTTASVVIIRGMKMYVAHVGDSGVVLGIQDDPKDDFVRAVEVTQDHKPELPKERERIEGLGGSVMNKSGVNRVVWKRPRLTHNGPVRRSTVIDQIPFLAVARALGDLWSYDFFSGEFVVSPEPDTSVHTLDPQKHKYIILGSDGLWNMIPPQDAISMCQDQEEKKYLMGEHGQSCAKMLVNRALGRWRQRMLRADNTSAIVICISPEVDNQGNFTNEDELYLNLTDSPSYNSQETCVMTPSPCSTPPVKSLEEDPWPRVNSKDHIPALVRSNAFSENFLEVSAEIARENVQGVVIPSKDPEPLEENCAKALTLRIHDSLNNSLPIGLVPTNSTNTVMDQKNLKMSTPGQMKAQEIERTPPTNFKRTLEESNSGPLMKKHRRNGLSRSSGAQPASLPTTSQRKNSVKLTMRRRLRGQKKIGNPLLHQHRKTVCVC

SMILES | Potency
O=C1CC[C@H](C(=O)N2CCCCC2)N1 | inactive
CCCC(CCC)(C(=O)OCC)C(=O)OCC | inactive
Cc1ccc2c(Cl)cc(Cl)c(O)c2n1 | inactive
N#Cc1cc(NC(=O)C(=O)O)c(Cl)c(NC(=O)C(=O)O)c1 | inactive
O=C(CCCl)NCc1ccccc1 | inactive
C=CCOc1cc(Cl)ccc1C(=O)NCCN(CC)CC | inactive
COc1cc(C=O)ccc1O | inactive
CCN1CCN(C(=O)N[C@@H](C(=O)N[C@@H]2C(=O)N3[C@@H]2SC(C)(C)[C@H]3C(=O)O)c2ccccc2)C(=O)C1=O | inactive
Fc1ccc(C(c2ccc(F)cc2)N2CCNCC2)cc1 | inactive
CCOc1ncc(F)c(=O)[nH]1 | inactive
CC(COc1ccccc1)NN (stereo not drawn) | inactive
CC(C)=CCC/C(C)=C/CC/C(C)=C/CCC(=O)OC/C=C(\C)CCC=C(C)C | inactive
CCCCC(O)/C=C(C)/C=C/C=C/C(=O)N1CCCC1=O (stereo not drawn) | inactive
CCCCCC[C@@H](CCC)C(=O)O | inactive
CCO[C@H](Cc1ccc(OCCc2ccc(OS(C)(=O)=O)cc2)cc1)C(=O)O | inactive
NC(=O)NS(=O)(=O)c1ccc(Cl)cc1 | inactive
Nc1ccc(C(=O)OCC(O)CO)cc1 (stereo not drawn) | inactive
CCOC(=O)C(O)c1ccccc1 (stereo not drawn) | inactive
CC(=O)c1ccc(O)c(C(N)=O)c1 | inactive

SMILES | Potency
Nc1nc(=O)n([C@@H]2O[C@H](CO)[C@@H](O)[C@@H]2F)cc1I | inactive
C1=CC2C3C=CC(C3)C2C1 (stereo not drawn) | inactive
Cc1cc(O)c(C)c(C)c1O | inactive
CCCCOC(=O)CCCCCCCCC(=O)OCCCC | inactive
CC(C)C(=O)Nc1cccc(C(F)(F)F)c1 | inactive
CN=C(N)NC(=O)Nc1c(C)cccc1C | inactive
O=C1NC(c2ccccc2)(c2ccccc2)C(=O)N1COP(=O)(O)O | inactive
CC1(C)S[C@@H]2[C@H](NC(=O)C(c3ccccc3)S(=O)(=O)O)C(=O)N2[C@H]1C(=O)O (stereo partly drawn) | inactive
CCC1(c2cnc[nH]2)Cc2ccccc2C1 | inactive
CCN(CC)CC(=O)Oc1ccc(NC(C)=O)cc1 | inactive
O=C(C1CCCCC1)N1CC(=O)N2CCCc3ccccc3C2C1 (stereo not drawn) | inactive
CC(=O)O[C@@H]1CC2C3CCc4cc(OC(=O)c5ccccc5)ccc4C3CCC2(C)[C@H]1OC(C)=O (stereo partly drawn) | inactive
Cc1ccccc1C(=O)N1CC/C(=N\OS(=O)(=O)O)c2ccc(Cl)cc21 | inactive
CCOc1ccccc1OCC1CNCCO1 (stereo not drawn) | inactive
CO/N=C(/C(=O)N[C@@H]1C(=O)N2C(C(=O)OCOC(=O)C(C)(C)C)=C(C)CS[C@H]12)c1csc(N)n1 | inactive
CCOc1c(N2CCOCC2)cnn(C)c1=O | inactive
C=C(C)C(=O)OCC(O)CO (stereo not drawn) | inactive
C[C@H]1C[C@H](O)c2ccsc2S1(=O)=O | inactive

Molecular target: Protein phosphatase 1D (Homo sapiens) (UniProt O15297)
Assay: Rhodamine-PBP qHTS Assay for Modulators of WT P53-Induced Phosphatase 1 (WIP1) (AID 1347425)
Conditions: recombinant WIP1, Rhodamine-PBP phosphate fluorescence, real-time; series mostly up to 57.5 µM
In short: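 Read-out: Rhodamine-PBP fluorescence (ex 525/em 598 nm) for released Pi, read each minute for 11 min after adding 10 uM VEPPL-pS-QETFS; signal taken as f1 minus pre-substrate f0. Enzyme 5 nM WIP1 with 1 hr room-temperature compound preincubation.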

SMILES | outcome
O=C1CC[C@H](C(=O)N2CCCCC2)N1 | inactive
CCCC(CCC)(C(=O)OCC)C(=O)OCC | inactive
Cc1ccc2c(Cl)cc(Cl)c(O)c2n1 | inactive
N#Cc1cc(NC(=O)C(=O)O)c(Cl)c(NC(=O)C(=O)O)c1 | inactive
O=C(CCCl)NCc1ccccc1 | inactive
C=CCOc1cc(Cl)ccc1C(=O)NCCN(CC)CC | inactive
COc1cc(C=O)ccc1O | inactive
CCN1CCN(C(=O)N[C@@H](C(=O)N[C@@H]2C(=O)N3[C@@H]2SC(C)(C)[C@H]3C(=O)O)c2ccccc2)C(=O)C1=O | inactive
Fc1ccc(C(c2ccc(F)cc2)N2CCNCC2)cc1 | inactive
CCOc1ncc(F)c(=O)[nH]1 | inactive
CC(COc1ccccc1)NN (stereo not drawn) | inactive
CC(C)=CCC/C(C)=C/CC/C(C)=C/CCC(=O)OC/C=C(\C)CCC=C(C)C | inactive
CCCCC(O)/C=C(C)/C=C/C=C/C(=O)N1CCCC1=O (stereo not drawn) | inactive
CCCCCC[C@@H](CCC)C(=O)O | inactive
CCO[C@H](Cc1ccc(OCCc2ccc(OS(C)(=O)=O)cc2)cc1)C(=O)O | inactive
NC(=O)NS(=O)(=O)c1ccc(Cl)cc1 | inactive
Nc1ccc(C(=O)OCC(O)CO)cc1 (stereo not drawn) | inactive
CCOC(=O)C(O)c1ccccc1 (stereo not drawn) | inactive
CC(=O)c1ccc(O)c(C(N)=O)c1 | inactive

SMILES | outcome
Nc1nc(=O)n([C@@H]2O[C@H](CO)[C@@H](O)[C@@H]2F)cc1I | inactive
C1=CC2C3C=CC(C3)C2C1 (stereo not drawn) | inactive
Cc1cc(O)c(C)c(C)c1O | inactive
CCCCOC(=O)CCCCCCCCC(=O)OCCCC | inactive
CC(C)C(=O)Nc1cccc(C(F)(F)F)c1 | inactive
CN=C(N)NC(=O)Nc1c(C)cccc1C | inactive
O=C1NC(c2ccccc2)(c2ccccc2)C(=O)N1COP(=O)(O)O | inactive
CC1(C)S[C@@H]2[C@H](NC(=O)C(c3ccccc3)S(=O)(=O)O)C(=O)N2[C@H]1C(=O)O (stereo partly drawn) | inactive
CCC1(c2cnc[nH]2)Cc2ccccc2C1 | inactive
CCN(CC)CC(=O)Oc1ccc(NC(C)=O)cc1 | inactive
O=C(C1CCCCC1)N1CC(=O)N2CCCc3ccccc3C2C1 (stereo not drawn) | inactive
CC(=O)O[C@@H]1CC2C3CCc4cc(OC(=O)c5ccccc5)ccc4C3CCC2(C)[C@H]1OC(C)=O (stereo partly drawn) | inactive
Cc1ccccc1C(=O)N1CC/C(=N\OS(=O)(=O)O)c2ccc(Cl)cc21 | inactive
CCOc1ccccc1OCC1CNCCO1 (stereo not drawn) | inactive
CO/N=C(/C(=O)N[C@@H]1C(=O)N2C(C(=O)OCOC(=O)C(C)(C)C)=C(C)CS[C@H]12)c1csc(N)n1 | inactive
CCOc1c(N2CCOCC2)cnn(C)c1=O | inactive
C=C(C)C(=O)OCC(O)CO (stereo not drawn) | inactive
C[C@H]1C[C@H](O)c2ccsc2S1(=O)=O | inactive
